Experimental data taken from PubChem BioAssay.
Records with an inconclusive call do not appear. Activity calls are given as the source filed them. Unless noted, no rule for the calls is given here.

Tests used:
[1] = yeast TOR pathway RPL19A-GFP modulators, primary screen, cell-based, S. cerevisiae, multiplex flow cytometry (AID 1862; in the data active = percent of DMSO control GFP below about 86%;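 also: lower values mimic rapamycin by blocking the RPL19A rise seen in DMSO cells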); conditions: S. cerevisiae RPL19A-GFP strain, flow cytometry fluorescence, 3 h; at 10 µM; stronger effect = lower value
[2] = modulators of MEP2-GFP levels in yeast, primary screen, S. cerevisiae, multiplex flow cytometry (AID 1867;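 active = GFP response, as percent of the DMSO control, above the screen-wide mean plus 3 SD, about 139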;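 also: median GFP channel fluorescence of barcode-gated MEP2-GFP cells measured by flow cytometry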); conditions: S. cerevisiae MEP2-GFP strain, 3 h, at 10 µM, stronger effect = higher value
[3] = modulators of CIT2-GFP expression in yeast, primary screen, S. cerevisiae, GFP fusion, multiplex flow cytometry (AID 1870;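 active = percent response above a set limit, the screen-wide mean plus 3 SD, cut at about 130% in these data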;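 also: barcoded CIT2-GFP strain pooled with four other GFP strains with rapamycin as positive control; median GFP fluorescence per well over plate mean of DMSO wells so 100% = DMSO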); conditions: 3 h, at 10 µM, stronger effect = higher value
[4] = modulators of LAP4-GFP expression in yeast, primary screen, S. cerevisiae, multiplex flow cytometry (AID 1873;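 active = GFP signal, as percent of the solvent control, above the screen mean plus 3 SD, about 149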); conditions: 3 h, at 10 µM, stronger effect = higher value
[5] = modulators of AGP1-GFP expression in yeast TOR pathway, primary screen, cell-based, multiplex flow cytometry, S. cerevisiae (AID 1887;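 active = GFP signal above the screen-wide mean plus 3 SD, that is over about 124.5% of the solvent control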;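 also: AGP1-GFP fusion strain of S. cerevisiae within a five-strain barcoded multiplex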); conditions: 3 h, at 10 µM, stronger effect = higher value
[6] = inhibitors of CD8+ T cell-vesicle binding, pilot screen, LFA-1/ICAM-1 modulator project, MLPCN validation set, flow cytometry (AID 2523;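 active = response below a set limit, under 55% cells CD8-positive and vesicle-bound, and CD8 cells' 90th-percentile brightness under 279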;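 as to vesicle binding response: mean PE anti-B7-1 fluorescence of CD8+ cells relative to row control; 100% = QL9-loaded vesicles with DMSO vehicle in the same plate row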); conditions: 2C mouse CD8+ T cells, at 7 µM, stronger effect = lower value; double positive events: measured here: CD8+/vesicle+ event percentage
[7] = molecular target: Integrin beta-1 (Homo sapiens) + Integrin alpha-4 (Homo sapiens) (UniProt P13612+P05556); experiment: inhibition of HUTS-21 binding to VLA-4, pilot screen, VLA-4 allosteric modulator project, U937 cells, HUTS-21 mAb, flow cytometry, validation set (AID 2674;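 active = inhibition above 50%, about 3 SD of the validation set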;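 also: antibody binding induced by the VLA-4 ligand LDV present at three times its Kd; 0% = LDV ligand with antibody and no compound and 100% = antibody without LDV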); conditions: HUTS-21 LIBS mAb binding, at 6.7 µM, stronger effect = higher value
[8] = superoxide lowering in aged yeast cells, pilot screen, validation compound set (AID 2706;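 active = superoxide response below 65% of plate, a cut near 3 SD across the whole screen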;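 also: yeast exposed to compound for one week at 30 degrees C before staining; 100% = mean of all compound wells on the same plate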); conditions: S. cerevisiae aging, superoxide DHE fluorescence; at 10 µM; stronger effect = lower value
[9] = molecular target: Beta-adrenergic receptor kinase 1 (Homo sapiens) (UniProt P25098); experiment: GRK2 binders displacing RNA aptamer, biochemical, validation, human GRK2, bead flow cytometry (AID 488806;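 active = aptamer binding inhibition above 30%, about 3 SD of noise from non-fluorescent compounds; inactive = inhibition at or below 30%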); conditions: bead-bound GRK2, FAM-aptamer displacement, at 10 µM, stronger effect = higher value
[10] = molecular target: Beta-2 adrenergic receptor (Homo sapiens) (UniProt P07550); experiment: beta2AR agonists driving receptor internalization, pilot screen, cell-based, FAP fluorogen, flow cytometry, validation set (AID 504459;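 active = percent response above 42, roughly 3 SD of non-fluorescent test compounds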;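 also: agonist-driven loss of surface beta2AR via internalization measured by FAP dye flow cytometry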); conditions: Am2.2-beta2AR cells, FAP surface receptor flow cytometry; at 10 µM; stronger effect = higher value
[11] = molecular target: AP-2 complex subunit beta (Homo sapiens) (UniProt P63010); experiment: inhibitors of arrestin peptide binding to AP2, pilot screen, biochemical, validation set, GST-AP2 beads, flow cytometry (AID 504541;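 active = inhibition above 54%, about 3 SD of non-fluorescent compounds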;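 also: AP2 carries R879A mutation and is captured from E. coli lysate; bead-bound FITC arrestin peptide fluorescence measuring arrestin peptide binding to AP2; 0% = DMSO wells and 100% = excess unlabeled arrestin peptide control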); conditions: FITC arrestin peptide, at 10 µM, stronger effect = higher value
[12] = yeast V-ATPase proton transport modulators, S. cerevisiae, pHLuorin, HTS validation (AID 504600; in the data active = response above about 15%;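 also: plate controls were DMSO for no effect and reference compound for full effect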); conditions: S. cerevisiae pHLuorin cytosolic pH, at 10 µM, stronger effect = higher value
[13] = test system: anti-desmoglein-3 scFv antibody binding to human DSG3; experiment: inhibitors of anti-DSG3 scFv binding to DSG3, pilot screen, biochemical, validation compound set, bead-based, flow cytometry (AID 588368;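 active = binding below the plate cutoff, the plate median minus 3 SD, with a reading above zero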;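 also: signal is the median channel fluorescence of bead-bound GFP antibody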); conditions: Protein G beads, DSG3-Fc, scFv-GFP binding, at 10 µM, stronger effect = lower value
[14] = test system: Botulinum neurotoxin type F light chain protease (Clostridium botulinum); experiment: Botulinum neurotoxin type F light chain protease inhibition, multiplex microsphere flow cytometry, validation set (AID 588459); conditions: multiplex microsphere protease substrate cleavage assay, at 10 µM, stronger effect = higher value
[15] = molecular target: Botulinum neurotoxin type A (Clostridium botulinum) (UniProt P0DPI0); experiment: BoNT/A light chain protease inhibitors, biochemical, multiplex microsphere flow cytometry, validation set (AID 588460); conditions: at 10 µM, stronger effect = higher value
[16] = molecular target: Lethal factor (Bacillus anthracis) (UniProt P15917); experiment: Lethal factor protease inhibitors, Bacillus anthracis, multiplex microsphere cleavage assay, validation set (AID 588461); conditions: flow cytometry, at 10 µM, stronger effect = higher value
[17] = inhibitors of fungal efflux pumps CDR1, CDR2, MDR1, pilot screen, validation compound set, multiplex, phenotypic (AID 588506;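 active = efflux inhibition above 0.42, the validation set average plus 4 SD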;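 also: Nile Red retained in cells so higher fluorescence means more efflux inhibition; 0 = negative control wells and 1 = enniatin B 25 µM full block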); conditions: S. cerevisiae pump-expressing triplex, Nile Red efflux flow cytometry; at 10 µM; stronger effect = higher value
[18] = molecular target: ATP-binding cassette sub-family B member 6 (Homo sapiens) (UniProt Q9NP58); experiment: ABCB6 transporter inhibitors, pilot screen, K562-ABCB6 cells, flow cytometry, validation set (AID 588550;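 active = inhibition above the screen-wide mean plus 3 SD, about 51%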;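 also: 0% = DMSO wells and 100% = benzethonium chloride 70 µM positive control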); conditions: K562-ABCB6 porphyrin accumulation, 1 h, at 10 µM, stronger effect = higher value
[19] = promoters of myeloid differentiation in arrested cells, primary screen, cell-based, GFP/MAC1 double positive, flow cytometry, validation set (AID 588685;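 active = differentiation response of at least 50%, scaled between solvent and reference control, from cells with both markers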;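 also: compound exposure lasts four days before antibody staining and flow analysis; 0% = DMSO wells and 100% = 5 µM fulvestrant positive control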); conditions: ER-HoxA9 marrow cells, stronger effect = higher value

Chain of Beta-adrenergic receptor kinase 1 (Homo sapiens) (P25098 whole entry, looked up): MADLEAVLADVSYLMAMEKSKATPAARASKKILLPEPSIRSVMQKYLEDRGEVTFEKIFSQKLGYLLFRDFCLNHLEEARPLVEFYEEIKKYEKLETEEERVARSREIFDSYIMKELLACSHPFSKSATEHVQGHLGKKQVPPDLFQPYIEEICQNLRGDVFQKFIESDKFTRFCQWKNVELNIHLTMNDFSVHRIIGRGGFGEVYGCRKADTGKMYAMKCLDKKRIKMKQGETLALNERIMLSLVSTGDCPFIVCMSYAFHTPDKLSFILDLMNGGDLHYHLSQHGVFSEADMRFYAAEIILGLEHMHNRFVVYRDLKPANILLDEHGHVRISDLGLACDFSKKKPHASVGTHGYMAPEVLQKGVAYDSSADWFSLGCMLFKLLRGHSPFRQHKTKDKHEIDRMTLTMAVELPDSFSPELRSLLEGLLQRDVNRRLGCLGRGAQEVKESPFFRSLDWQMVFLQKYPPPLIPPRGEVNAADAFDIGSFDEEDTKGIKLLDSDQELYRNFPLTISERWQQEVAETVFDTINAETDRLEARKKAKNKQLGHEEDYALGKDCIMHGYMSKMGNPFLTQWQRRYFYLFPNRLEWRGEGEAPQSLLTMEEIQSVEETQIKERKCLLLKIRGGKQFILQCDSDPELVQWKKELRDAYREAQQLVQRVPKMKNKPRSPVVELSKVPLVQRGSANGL
Chain of Integrin beta-1 (Homo sapiens) + Integrin alpha-4 (Homo sapiens) (P05556 whole entry, looked up): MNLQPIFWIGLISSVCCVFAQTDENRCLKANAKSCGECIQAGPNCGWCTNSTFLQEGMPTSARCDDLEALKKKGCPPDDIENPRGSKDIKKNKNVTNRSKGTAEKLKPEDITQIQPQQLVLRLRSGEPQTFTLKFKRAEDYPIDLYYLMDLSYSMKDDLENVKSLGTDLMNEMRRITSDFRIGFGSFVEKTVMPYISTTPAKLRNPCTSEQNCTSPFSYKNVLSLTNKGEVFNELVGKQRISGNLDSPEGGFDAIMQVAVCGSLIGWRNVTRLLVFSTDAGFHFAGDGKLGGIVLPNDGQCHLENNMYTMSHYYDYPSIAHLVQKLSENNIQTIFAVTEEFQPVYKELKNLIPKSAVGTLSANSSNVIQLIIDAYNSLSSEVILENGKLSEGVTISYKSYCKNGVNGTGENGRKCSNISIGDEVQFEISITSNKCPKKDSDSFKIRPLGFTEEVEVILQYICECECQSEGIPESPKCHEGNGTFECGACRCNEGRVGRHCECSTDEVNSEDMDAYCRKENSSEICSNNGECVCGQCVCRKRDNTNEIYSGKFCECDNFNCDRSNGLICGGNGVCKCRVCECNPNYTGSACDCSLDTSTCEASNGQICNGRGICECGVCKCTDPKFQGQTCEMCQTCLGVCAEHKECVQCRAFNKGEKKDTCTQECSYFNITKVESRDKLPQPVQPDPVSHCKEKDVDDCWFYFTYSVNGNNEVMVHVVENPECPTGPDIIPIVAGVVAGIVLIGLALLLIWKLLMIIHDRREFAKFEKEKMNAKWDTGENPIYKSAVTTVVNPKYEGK
Chain of Integrin beta-1 (Homo sapiens) + Integrin alpha-4 (Homo sapiens) (P13612 whole entry, looked up): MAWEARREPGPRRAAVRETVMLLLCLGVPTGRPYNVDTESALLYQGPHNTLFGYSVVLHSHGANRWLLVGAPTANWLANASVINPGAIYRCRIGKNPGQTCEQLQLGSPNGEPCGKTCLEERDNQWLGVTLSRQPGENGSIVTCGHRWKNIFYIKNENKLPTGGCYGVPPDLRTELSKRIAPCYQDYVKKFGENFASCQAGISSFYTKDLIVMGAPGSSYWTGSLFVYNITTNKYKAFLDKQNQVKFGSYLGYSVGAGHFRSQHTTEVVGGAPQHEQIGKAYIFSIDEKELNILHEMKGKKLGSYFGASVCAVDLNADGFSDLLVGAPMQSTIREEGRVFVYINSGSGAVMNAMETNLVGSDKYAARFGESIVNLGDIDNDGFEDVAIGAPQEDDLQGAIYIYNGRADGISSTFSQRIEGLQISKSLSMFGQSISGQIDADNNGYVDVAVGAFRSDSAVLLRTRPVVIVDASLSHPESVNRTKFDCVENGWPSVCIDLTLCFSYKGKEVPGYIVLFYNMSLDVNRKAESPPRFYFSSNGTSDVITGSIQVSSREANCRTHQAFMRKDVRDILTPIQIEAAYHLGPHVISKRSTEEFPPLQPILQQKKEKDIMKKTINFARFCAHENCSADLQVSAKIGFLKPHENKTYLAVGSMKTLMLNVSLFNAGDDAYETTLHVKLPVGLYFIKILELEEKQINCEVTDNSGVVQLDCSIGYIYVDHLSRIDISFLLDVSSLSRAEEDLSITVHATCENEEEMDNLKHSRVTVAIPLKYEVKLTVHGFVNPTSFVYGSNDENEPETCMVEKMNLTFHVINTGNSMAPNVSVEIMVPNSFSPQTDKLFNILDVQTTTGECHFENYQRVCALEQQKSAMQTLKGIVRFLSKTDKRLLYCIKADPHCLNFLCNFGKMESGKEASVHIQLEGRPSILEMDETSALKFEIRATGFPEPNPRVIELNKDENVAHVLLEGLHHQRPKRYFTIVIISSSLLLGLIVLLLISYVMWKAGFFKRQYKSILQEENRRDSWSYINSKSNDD
Chain of ATP-binding cassette sub-family B member 6 (Homo sapiens) (Q9NP58 whole entry, looked up): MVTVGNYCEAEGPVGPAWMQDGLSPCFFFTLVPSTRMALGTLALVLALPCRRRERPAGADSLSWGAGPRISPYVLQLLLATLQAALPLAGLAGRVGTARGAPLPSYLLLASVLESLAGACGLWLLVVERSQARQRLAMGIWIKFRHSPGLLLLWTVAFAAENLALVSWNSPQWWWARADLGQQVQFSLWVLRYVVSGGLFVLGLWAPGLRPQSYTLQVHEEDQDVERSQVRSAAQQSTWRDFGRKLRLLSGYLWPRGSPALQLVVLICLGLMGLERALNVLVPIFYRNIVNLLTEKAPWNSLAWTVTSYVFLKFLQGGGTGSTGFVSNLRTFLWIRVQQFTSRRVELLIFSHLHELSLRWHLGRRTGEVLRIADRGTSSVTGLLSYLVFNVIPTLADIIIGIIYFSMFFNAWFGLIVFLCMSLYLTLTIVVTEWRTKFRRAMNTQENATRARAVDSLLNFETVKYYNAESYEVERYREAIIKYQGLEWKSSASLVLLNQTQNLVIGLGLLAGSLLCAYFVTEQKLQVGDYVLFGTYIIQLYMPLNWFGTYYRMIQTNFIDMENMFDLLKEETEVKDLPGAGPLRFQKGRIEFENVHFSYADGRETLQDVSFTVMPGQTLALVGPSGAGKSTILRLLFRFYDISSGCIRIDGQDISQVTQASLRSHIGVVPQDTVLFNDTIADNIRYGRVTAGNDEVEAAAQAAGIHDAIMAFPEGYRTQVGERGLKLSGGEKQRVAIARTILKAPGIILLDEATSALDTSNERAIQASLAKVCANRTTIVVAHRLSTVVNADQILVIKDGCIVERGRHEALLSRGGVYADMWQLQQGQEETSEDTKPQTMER
Chain of Beta-2 adrenergic receptor (Homo sapiens) (P07550 whole entry, looked up): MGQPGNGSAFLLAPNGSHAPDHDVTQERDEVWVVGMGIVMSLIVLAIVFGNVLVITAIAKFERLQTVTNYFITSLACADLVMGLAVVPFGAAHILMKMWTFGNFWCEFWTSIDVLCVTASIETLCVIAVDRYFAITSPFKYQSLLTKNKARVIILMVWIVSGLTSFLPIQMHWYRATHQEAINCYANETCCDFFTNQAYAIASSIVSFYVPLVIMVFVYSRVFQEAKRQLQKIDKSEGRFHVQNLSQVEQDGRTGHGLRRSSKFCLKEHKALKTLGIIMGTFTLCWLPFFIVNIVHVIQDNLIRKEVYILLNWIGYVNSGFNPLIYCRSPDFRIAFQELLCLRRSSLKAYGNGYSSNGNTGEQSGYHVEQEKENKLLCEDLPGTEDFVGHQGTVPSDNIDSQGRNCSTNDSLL
Chain of Lethal factor (Bacillus anthracis) (P15917 whole entry, looked up): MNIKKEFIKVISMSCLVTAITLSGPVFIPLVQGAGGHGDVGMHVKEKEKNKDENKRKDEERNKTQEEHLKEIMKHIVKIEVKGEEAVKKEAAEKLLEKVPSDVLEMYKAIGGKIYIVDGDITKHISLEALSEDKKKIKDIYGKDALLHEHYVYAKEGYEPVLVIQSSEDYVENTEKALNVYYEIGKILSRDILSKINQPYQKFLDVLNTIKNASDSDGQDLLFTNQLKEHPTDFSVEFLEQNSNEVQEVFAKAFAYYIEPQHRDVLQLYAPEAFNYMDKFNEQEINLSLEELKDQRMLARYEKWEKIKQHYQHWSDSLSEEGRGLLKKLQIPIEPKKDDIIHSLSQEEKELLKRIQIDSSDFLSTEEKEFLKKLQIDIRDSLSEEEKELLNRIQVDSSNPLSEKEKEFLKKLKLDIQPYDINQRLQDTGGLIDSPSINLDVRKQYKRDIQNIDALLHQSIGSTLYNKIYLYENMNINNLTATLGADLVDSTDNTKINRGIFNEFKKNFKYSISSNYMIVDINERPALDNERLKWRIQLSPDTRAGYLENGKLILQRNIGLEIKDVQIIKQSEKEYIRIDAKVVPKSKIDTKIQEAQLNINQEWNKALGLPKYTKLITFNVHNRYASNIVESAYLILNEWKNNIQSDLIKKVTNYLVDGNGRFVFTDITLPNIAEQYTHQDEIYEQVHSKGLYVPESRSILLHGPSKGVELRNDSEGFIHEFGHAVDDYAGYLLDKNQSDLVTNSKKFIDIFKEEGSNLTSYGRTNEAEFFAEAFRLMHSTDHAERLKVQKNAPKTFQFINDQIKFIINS

COc1ccc(NC2=NCC(C)S2)cc1 (stereo not given)
69.5%: double positive events [6]
inactive: percent of DMSO control GFP [1] 103% | GFP response vs DMSO [2] 101% | percent response of DMSO control [3] 109% | GFP response vs DMSO [4] 89.3% | GFP response, % of DMSO [5] 96% | vesicle binding response [6] 150% | inhibition [7] 11% | superoxide response (% of plate) [8] 101% | aptamer binding inhibition [9] 2% | response [10] 5.38% | inhibition [11] 5.98% | response [12] 4.39% | binding (% of control) [13] 100% | inhibition [14] -2.8% | inhibition [15] 0.2% | inhibition [16] -2.7% | efflux inhibition (fraction of control) [17] 0.195 | inhibition [18] 0% | differentiation response [19] -3.11%

C=C1[C@@H](C)[C@H]2[C@H](Cc3ccccc3)NC(=O)[C@]23OC(=O)/C=C/[C@H](O)CCC[C@@H](C)C/C=C/[C@H]3[C@@H]1O
62.1%: double positive events [6]
inactive: percent of DMSO control GFP [1] 106% | GFP response vs DMSO [2] 102% | percent response of DMSO control [3] 106% | GFP response vs DMSO [4] 114% | GFP response, % of DMSO [5] 119% | vesicle binding response [6] 205% | inhibition [7] -2.82% | superoxide response (% of plate) [8] 102% | aptamer binding inhibition [9] 4% | response [10] 36.2% | inhibition [11] -4.43% | response [12] 0.39% | binding (% of control) [13] 102% | inhibition [14] 2% | inhibition [15] 0.4% | inhibition [16] -2.5% | efflux inhibition (fraction of control) [17] -0.21 | inhibition [18] 7% | differentiation response [19] -4%

COc1cccc(Oc2c(C)oc3cc(OC(=O)N(C)C)ccc3c2=O)c1
60.2%: double positive events [6]
inactive: percent of DMSO control GFP [1] 102% | GFP response vs DMSO [2] 102% | percent response of DMSO control [3] 107% | GFP response vs DMSO [4] 99.1% | GFP response, % of DMSO [5] 99.4% | vesicle binding response [6] 148% | inhibition [7] 5.61% | superoxide response (% of plate) [8] 110% | aptamer binding inhibition [9] 0% | response [10] -2.34% | inhibition [11] 8.84% | response [12] -4.25% | binding (% of control) [13] 101% | inhibition [14] -1.7% | inhibition [15] -0.4% | inhibition [16] -1.2% | efflux inhibition (fraction of control) [17] -0.02 | inhibition [18] 23% | differentiation response [19] -3.11%

Cc1ccc(-n2c(C)cc(/C=C3/C(=O)NC(=O)N(C)C3=O)c2C)cc1
64.1%: double positive events [6]
inactive: percent of DMSO control GFP [1] 103% | GFP response vs DMSO [2] 103% | percent response of DMSO control [3] 107% | GFP response vs DMSO [4] 103% | GFP response, % of DMSO [5] 106% | vesicle binding response [6] 164% | inhibition [7] 0.25% | superoxide response (% of plate) [8] 94.5% | aptamer binding inhibition [9] -5% | response [10] 3.21% | inhibition [11] -0.22% | response [12] 5.34% | binding (% of control) [13] 108% | inhibition [14] -1.4% | inhibition [15] 0.3% | inhibition [16] -5% | efflux inhibition (fraction of control) [17] -0.22 | inhibition [18] -2% | differentiation response [19] -14.8%

C[C@]12CC[C@@H](O)C[C@@H]1CC[C@@H]1[C@@H]2CC[C@]2(C)C(=O)CC[C@@H]12
inactive: percent of DMSO control GFP [1] 100% | GFP response vs DMSO [2] 99.7% | percent response of DMSO control [3] 84.1% | GFP response vs DMSO [4] 147% | GFP response, % of DMSO [5] 101% | vesicle binding response [6] 118% | inhibition [7] -2.43% | superoxide response (% of plate) [8] 75.3% | aptamer binding inhibition [9] 3% | response [10] 20.4% | inhibition [11] -0.33% | response [12] -2.85% | binding (% of control) [13] 99% | inhibition [14] 2% | inhibition [15] -0.3% | inhibition [16] -2.4% | efflux inhibition (fraction of control) [17] -0.07 | inhibition [18] 0% | differentiation response [19] -4.57%
62.8%: double positive events [6]

CC[C@]12C=CCN3CCC4(c5cc(Br)c(OC)cc5N(C)C4[C@@](O)(C(=O)OC)[C@@H]1OC(C)=O)C32 (stereo not given in full)
inactive: percent of DMSO control GFP [1] 88.9% | GFP response vs DMSO [2] 130% | percent response of DMSO control [3] 96.6% | GFP response vs DMSO [4] 84.2% | GFP response, % of DMSO [5] 90.5% | inhibition [7] 29.7% | superoxide response (% of plate) [8] 95.7% | aptamer binding inhibition [9] 5% | response [10] -10.3% | inhibition [11] -7.24% | response [12] 5.2% | binding (% of control) [13] 109% | inhibition [14] 2.5% | inhibition [15] 1.6% | inhibition [16] -5.6% | efflux inhibition (fraction of control) [17] 0.23 | inhibition [18] 10% | differentiation response [19] 0%
active: vesicle binding response [6] 18.6%
48.2%: double positive events [6]

CC12CN3CC(C)(CN(C1)C3c1cccs1)C2O (stereo not given)
inactive: percent of DMSO control GFP [1] 105% | GFP response vs DMSO [2] 98.3% | percent response of DMSO control [3] 109% | GFP response vs DMSO [4] 83.5% | GFP response, % of DMSO [5] 104% | vesicle binding response [6] 976% | inhibition [7] 4.73% | superoxide response (% of plate) [8] 106% | aptamer binding inhibition [9] 2% | response [10] -7.61% | inhibition [11] 1.53% | response [12] 1.19% | binding (% of control) [13] 98% | inhibition [14] -2.4% | inhibition [15] -1.2% | inhibition [16] 7.5% | efflux inhibition (fraction of control) [17] -0.07 | inhibition [18] 0% | differentiation response [19] 0.24%
67%: double positive events [6]

CCOc1ccc(C2C(C#N)=C(N)Oc3c2c(=O)oc2ccccc32)cc1 (stereo not given)
59.3%: double positive events [6]
inactive: percent of DMSO control GFP [1] 104% | GFP response vs DMSO [2] 99.6% | percent response of DMSO control [3] 102% | GFP response vs DMSO [4] 102% | GFP response, % of DMSO [5] 101% | vesicle binding response [6] 213% | inhibition [7] 9.13% | superoxide response (% of plate) [8] 103% | aptamer binding inhibition [9] 4% | response [10] -0.19% | inhibition [11] 22.7% | response [12] -3.38% | binding (% of control) [13] 104% | inhibition [14] -0.4% | inhibition [15] 0.3% | inhibition [16] 0.5% | efflux inhibition (fraction of control) [17] -0.13 | inhibition [18] 5% | differentiation response [19] -23.2%
